The values that follow come from PubChem BioAssay (NCATS).

Assay [1] concerns the target Lysosomal acid glucosylceramidase (Homo sapiens) (UniProt P04062). The assay is described as follows: Glucocerebrosidase-p2 (AID 348; in the data active = potency below about 10 µM; note: potency is the fitted concentration of half-maximal effect). The note with it: purified GBA, blue fluorogenic substrate, 40 min. Put shortly: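 Normal human glucocerebrosidase (0.2 nM) with blue fluorogenic substrate (80 uM final) in citrate/phosphate pH 5.9 with 10mM sodium taurocholate, 0.01% tween-20; 40 min RT, NaOH/glycine stop; fluorescence Ex 365/Em 440; AC50 from a titration from 0.6 nM upwards.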

A short description of assay [2]: NFAT Signaling Pathway (AID 444; active = well fitted curve in either direction with a large enough effect, not every such curve was filed as active;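 note: carbachol stimulus at about its EC50 of 1 µM final; % is set by controls: 0 for no effect and ±100 for the full control effect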). The note with it: Jurkat NFAT-bla M1, carbachol, beta-lactamase ratio, 5 h; at 7.69 µM (top of the series) unless noted. Put shortly:
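Read-out: CCF4 FRET ratio (460 nm/530 nm) after 1 h RT dye loading, used for %activity and AC50 from titration series. Cells: Jurkat NFAT-β-lactamase/M1 line, treated with compound plus 1 uM carbachol for 5 h, 37 °C.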

Assay [3] is described as follows: Stat Signaling Pathway (AID 446; active = well fitted curve in either direction with a large enough effect, not every such curve was filed as active;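 note: ME-180 cervical cancer cells given 40 pM IL-6 alongside compound; SIE-controlled beta-lactamase reporter measured as 460/530 nm FRET emission ratio; % is set by controls: 0 for no effect and ±100 for the full control effect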). Conditions: ME-180 SIE beta-lactamase reporter, IL-6 stimulated, 5 h; at 7.69 µM (top of the series) unless noted. Put shortly:
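Compound effects on IL-6-induced STAT reporter activity were measured in ME-180 cells. After overnight culture, cells were co-treated with 40 pM IL-6 for 5 hrs before beta-lactamase substrate loading at room temperature.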

The target of assay [4] is Glucocorticoid receptor (Homo sapiens) (UniProt P04150). Kind of assay: GR-GFP Redistribution (AID 450;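 active = compounds whose dose series gives a full or clear partial fitted curve of increased nuclear translocation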; note: potency is the fitted concentration of half-maximal effect). The note with it: U2OS GR-GFP nuclear translocation, laser cytometry, 2 h.
Assay [5] shares this target. Kind of assay: GR-EFC Redistribution (AID 451; calls by dose curve; note: potency is the fitted concentration of half-maximal effect). Conditions: CHO-K1 GR-EFC translocation, beta-gal luminescence, 2 h. In a few lines:
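Translocation of GR-ED fusion to nuclear EA restores b-gal, read by luminescence after 1 h room-temperature detection. Engineered CHO-K1 biosensor cells, 1,000/well, exposed 2 h at 37 C to titrations up to 46 uM final.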

The target of assay [6] is Mitogen-activated protein kinase 10 (Mus musculus) (UniProt Q61831). Kind of assay: JNK3 AlphaScreen Assay (AID 530; active = well fitted curve in either direction with a large enough effect, not every such curve was filed as active;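 note: kinase came from lysate of stimulated human HepG2 cells; signal reports phosphorylation of biotinylated GST-cJun 1-79 at Ser73 with 10 µM ATP; % is set by controls: 0 for no effect and ±100 for the full control effect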). Conditions: JNK3 lysate, c-Jun phosphorylation; series mostly up to 57.1 µM. Put shortly: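 qHTS titrations with 15 min compound pre-incubation before adding ATP (10 uM final). Read-out: AlphaScreen of Ser73-phosphorylated biotin-GST-cJun using HepG2 lysate JNK3 activated by IL-1β and TNFα.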

Assay [7] concerns the target 3',5'-cyclic-AMP phosphodiesterase 4B (Homo sapiens) (UniProt Q07343). The assay is described as follows: qHTS Assay for Inhibitors of PDE-IV (AID 607; active = well fitted activation curve with a large enough effect in the main read-out, with a control signal flat, not every such curve was filed as active; note: % of control where 0% means no effect). Conditions: HEK293 ACTOne CNG channel cells, membrane potential fluorescence; series mostly up to 22.9 µM. Put shortly: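 ACTOne HEK293 cells carry a modified cAMP-gated CNG channel and express endogenous PDE4; plated 1000 cells/well, compounds up to 22.9 uM final. Membrane-potential dye fluorescence (ex 535/em 590) was read; parental cells received 10 uM forskolin + 100 uM RO 20-1724.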
In general terms: Quantitative high-throughput screening tests each substance at several concentrations.

The nature of assay [8]: Primary qHTS for small molecule stabilizers of the endoplasmic reticulum resident proteome: Secreted ER Calcium Modulated Protein (SERCaMP) assay (AID 1508630). Note: % is set by controls: 0 for no effect and ±100 for the full control effect. Conditions: SH-SY5Y GLuc-SERCaMP (Gaussia luciferase released on ER calcium loss) secretion, thapsigargin, luminescence; series mostly up to 38.4 µM. Put shortly:
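The SH-SY5Y reporter protocol was run at 3 concentrations up to 38.3 uM (primary) or 11 concentrations (follow-up): 16 h compound, 100 nM thapsigargin for 4 h, then extracellular luciferase luminescence.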

Assay [9] is described as follows: AP1 Signaling Pathway (AID 357; active = well fitted curve in either direction with a large enough effect, not every such curve was filed as active; note: % is set by controls: 0 for no effect and ±100 for the full control effect). Conditions: ME-180 AP-1-bla reporter, EGF-induced, beta-lactamase ratio, 5 h; at 7.69 µM (top of the series) unless noted. Put shortly: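 Cells are seeded overnight, exposed to compound titrations and an EC50 level of EGF for 5 hours at 37 °C, then loaded with CCF4 dye for 2.5 hours. Beta-lactamase activity under the AP-1 element is read as a blue/green ratio.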

In assay [10] the target is Cytochrome P450 1A2 (Homo sapiens) (UniProt P05177). Kind of assay: p450-cyp1a2 (AID 410; calls by dose curve;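 note: -100% = full effect of reference inhibitor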). The note with it: recombinant CYP1A2, luciferin-ME demethylation, luminescence; series mostly up to 57 µM. Put shortly:
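Luminescent demethylation readout: Luciferin-ME (100uM, equal to Km) turned over by 20nM CYP1A2 for 60 min at room temperature after NADPH regeneration addition, following 10 min compound preincubation. Normalization used 57 uM furafylline as full inhibition.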

Assay [11] addresses Guanine nucleotide-binding protein G(i) subunit alpha-1 (Homo sapiens) (UniProt P63096). Kind of assay: qHTS Assay for Inhibitors of RGS12 GoLoco Motif Activity (Green Fluorophore) (AID 879).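 Note: 0% = labeled peptide with Gαi1 and full inhibition = labeled peptide alone without protein; negative values mean loss of peptide binding seen as reduced polarization.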 Conditions: Galphai1/FITC-RGS12 GoLoco peptide, fluorescence polarization; series mostly up to 57.1 µM. In a few lines: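 A drop in FITC polarization marked displacement of the FITC-tagged RGS12 GoLoco peptide (10 nM) from Gαi1 (50 nM). Compounds were incubated 10 min at room temperature in Tris pH 7.5 buffer containing 150 mM NaCl, 0.1 mM GDP and 0.05% NP40; unlabeled peptide titration served as control.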

For assay [12], the target named is Cytochrome P450 3A4 (Homo sapiens) (UniProt P08684). The assay is described as follows: qHTS Assay for Activators of Cytochrome P450 3A4 (AID 885). Note: nearly all actives have a fitted effect of over 65% in size. The note with it: recombinant CYP3A4, Luciferin-PPXE luminescence, 60 min; series mostly up to 57.1 µM. Put shortly:
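CYP3A4 activity: Luciferin-PPXE O-dealkylation, 25uM substrate, 200mM KPO4, RT throughout. Read-out is luciferase luminescence; higher values reflect activation.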

In assay [13] the target is Muscarinic acetylcholine receptor M1 (Rattus norvegicus) (UniProt P08482). The assay is described as follows: qHTS Assay for Antagonists of Acetylcholine Muscarinic M1 Receptor: Measurement of IP-One Response (AID 944). Note: nearly all actives have a fitted effect of over 75% in size. The note with it: CHO-M1 cells, IP-One HTRF, antagonist mode; series mostly up to 46.1 µM. In a few lines:
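IP1 accumulation measured via TR-FRET between d2-IP1 and Eu-cryptate anti-IP1 antibody after carbachol (200 nM, EC80) stimulation for 30 min; rat M1-transfected CHO cells received compound 10 min before agonist.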

For assay [14], the target named is Pyruvate kinase (Leishmania mexicana) (UniProt Q27686). Kind of assay: qHTS Validation Assay for Inhibitors of Leishmania Mexicana Pyruvate Kinase (AID 945).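 Note: 0% = DMSO only neutral control wells.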 Conditions: purified L. mexicana pyruvate kinase, enzyme activity, E451W mutant enzyme; series mostly up to 57.5 µM. In a few lines: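 Purified LmPYK (E451W mutant, 0.2 nM) was incubated 1 h at room temperature with 0.5 mM PEP and 0.1 mM ADP in 50 mM imidazole pH 7.2, 50 mM KCl, 7 mM MgCl2; ATP formed was read by PKLight luminescence, normalized to DMSO wells.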

Assay [15] addresses Pyruvate kinase PKM (Homo sapiens) (UniProt P14618). Kind of assay: qHTS Assay for Activators of Human Muscle Pyruvate Kinase (AID 954; active = well fitted curve in the direction sought with a large enough effect, not every such curve was filed as active;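 note: 0% = uninhibited enzyme and -100% = no enzyme or full thiadiazolimine inhibition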). The note with it: purified human muscle pyruvate kinase, luciferase-coupled luminescence, 1 h; series mostly up to 57.5 µM. In a few lines:
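A coupled luminescent readout tracked ATP made from ADP by purified PKM2. Final conditions included 0.1 nM enzyme, PEP and ADP at 0.5 and 0.1 mM, pH 7.2 imidazole buffer with BSA, and a one-hour room-temperature reaction.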

The target in assay [16] is Alpha-galactosidase A (Homo sapiens) (UniProt P06280). Kind of assay: Counterscreen for Glucocerebrosidase Inhibitors: qHTS Assay for Human alpha-Galactosidase at pH 4.5 (AID 992). Note: 0% is about no effect. Conditions: purified enzyme, fluorogenic substrate; series mostly up to 76.9 µM. In a few lines:
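Citrate buffer pH 4.5, Tween-20 0.005%. Enzyme 2 nM, substrate 80 uM, 20 min RT. Stop pH 10. Fluorescence Ex 365/Em 440. AC50 by Hill fit.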

Assay [17] addresses alpha-glucosidase (Oryza sativa, rice) (UniProt Q653V4). The assay is described as follows: Counterscreen for Glucocerebrosidase Inhibitors: qHTS Assay for Rice alpha-Glucosidase at pH 5.0 (AID 997).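 Note: 0% = full activity with enzyme and -100% = basal without enzyme.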 The note with it: rice alpha-glucosidase enzyme activity; series mostly up to 76.9 µM. Put shortly:
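Endpoint fluorogenic assay at pH 5.0: compounds (0.7 nM to 77 uM) titrated against 4 nM rice enzyme and 400 uM 4-MU-alpha-glucoside for 20 min at room temperature; NaOH/glycine stop, read ex 365/em 440 nm, Hill-fitted AC50.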
A general note: The purpose of a counterscreen is to sort out artefacts and off-target activity.

The target of assay [18] is DNA dC->dU-editing enzyme APOBEC-3G (Homo sapiens) (UniProt Q9HC16). Kind of assay: qHTS for inhibitors of Vif-A3G interactions: Validation (AID 588379). Note: 0% is about no effect. Conditions: Vif-A3G protein interaction assay; series mostly up to 46.1 µM. In a few lines:
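Yellow fluorescence (Ex 488, Em 500-530) of Vif-coexpressing HeLa A3G-eYFP cells, scanned by Acumen cytometer, reports blocked A3G degradation. Cells plated at 700/well overnight at 37 deg C before compound addition, then a further overnight compound incubation at 37 deg C.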

Assay [19] in a line: qHTS Assay for Identification of Small Molecule Agonists for Hypoxia Response Element Signaling Pathway (AID 914; active = well fitted activation curve with a large enough effect in the signal ratio, with a control signal flat, not every such curve was filed as active; the % refers to the signal ratio; note: potency is the fitted concentration of half-maximal effect). Conditions: ME-180 (cervical carcinoma) HRE-bla reporter, beta-lactamase ratio, CoCl2, 17 h; activation: stronger effect = higher value. Put shortly: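 AC50 values come from titration-series %Activity, taken as the 460/530nm ratio of CCF4 fluorescence (excitation 405nm). CellSensor HRE-bla ME-180 cells were treated 17 hours at 37 C with compound plus an EC50 level of CoCl2.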

A number with no mark means an inactive call. Results filed as inconclusive are left out. Active and inactive are the calls of the source. Unless noted, calls come from the whole dose curve; as a rule, active = well fitted curve in the direction sought with a large enough effect; inconclusive = small, poorly fitted or top-dose-only effect, or another doubt; inactive = no such curve, though single readings can be large; an effect the other way counts as inactive or inconclusive.

Glucocorticoid receptor (Homo sapiens), sequence (P04150 whole entry, looked up): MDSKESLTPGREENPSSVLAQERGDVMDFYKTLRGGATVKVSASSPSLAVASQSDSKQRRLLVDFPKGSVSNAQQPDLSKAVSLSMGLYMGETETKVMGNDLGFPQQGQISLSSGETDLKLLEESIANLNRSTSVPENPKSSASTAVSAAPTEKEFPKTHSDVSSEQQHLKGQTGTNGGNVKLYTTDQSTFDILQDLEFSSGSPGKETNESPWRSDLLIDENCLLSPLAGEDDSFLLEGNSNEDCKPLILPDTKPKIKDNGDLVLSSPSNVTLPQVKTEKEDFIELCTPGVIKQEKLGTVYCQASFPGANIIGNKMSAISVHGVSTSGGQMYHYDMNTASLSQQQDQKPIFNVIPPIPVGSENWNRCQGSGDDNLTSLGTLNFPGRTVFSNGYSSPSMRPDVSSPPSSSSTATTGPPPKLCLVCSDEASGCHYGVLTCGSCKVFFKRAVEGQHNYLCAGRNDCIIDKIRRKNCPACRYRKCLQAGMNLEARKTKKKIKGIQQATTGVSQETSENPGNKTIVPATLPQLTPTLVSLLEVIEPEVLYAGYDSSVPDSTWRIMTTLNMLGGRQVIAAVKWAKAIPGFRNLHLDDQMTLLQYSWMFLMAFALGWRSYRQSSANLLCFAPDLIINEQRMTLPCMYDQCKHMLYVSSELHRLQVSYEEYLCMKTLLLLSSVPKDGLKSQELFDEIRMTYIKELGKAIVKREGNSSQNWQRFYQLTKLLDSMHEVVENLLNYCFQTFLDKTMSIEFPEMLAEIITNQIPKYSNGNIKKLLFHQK
3',5'-cyclic-AMP phosphodiesterase 4B (Homo sapiens), sequence (Q07343 whole entry, looked up): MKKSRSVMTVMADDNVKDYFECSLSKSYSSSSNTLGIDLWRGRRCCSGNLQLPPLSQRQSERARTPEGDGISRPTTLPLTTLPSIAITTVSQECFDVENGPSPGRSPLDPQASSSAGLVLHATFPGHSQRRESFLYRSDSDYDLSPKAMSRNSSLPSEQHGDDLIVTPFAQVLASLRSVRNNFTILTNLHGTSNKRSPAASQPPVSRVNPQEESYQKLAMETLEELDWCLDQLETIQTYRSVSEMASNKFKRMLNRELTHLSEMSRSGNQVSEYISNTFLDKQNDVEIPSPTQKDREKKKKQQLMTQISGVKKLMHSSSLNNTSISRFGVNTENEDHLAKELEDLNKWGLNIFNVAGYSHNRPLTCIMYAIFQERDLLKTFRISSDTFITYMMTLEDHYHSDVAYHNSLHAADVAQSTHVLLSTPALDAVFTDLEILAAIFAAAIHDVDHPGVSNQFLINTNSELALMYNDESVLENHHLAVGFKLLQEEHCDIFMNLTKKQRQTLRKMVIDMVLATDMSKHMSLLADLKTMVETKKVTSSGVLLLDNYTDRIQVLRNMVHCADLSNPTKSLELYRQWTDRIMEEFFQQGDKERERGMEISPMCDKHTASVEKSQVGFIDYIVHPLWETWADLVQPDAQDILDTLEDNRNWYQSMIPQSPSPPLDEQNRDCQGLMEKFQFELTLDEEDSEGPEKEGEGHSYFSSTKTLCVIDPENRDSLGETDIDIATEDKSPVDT
Cytochrome P450 3A4 (Homo sapiens), sequence (P08684 whole entry, looked up): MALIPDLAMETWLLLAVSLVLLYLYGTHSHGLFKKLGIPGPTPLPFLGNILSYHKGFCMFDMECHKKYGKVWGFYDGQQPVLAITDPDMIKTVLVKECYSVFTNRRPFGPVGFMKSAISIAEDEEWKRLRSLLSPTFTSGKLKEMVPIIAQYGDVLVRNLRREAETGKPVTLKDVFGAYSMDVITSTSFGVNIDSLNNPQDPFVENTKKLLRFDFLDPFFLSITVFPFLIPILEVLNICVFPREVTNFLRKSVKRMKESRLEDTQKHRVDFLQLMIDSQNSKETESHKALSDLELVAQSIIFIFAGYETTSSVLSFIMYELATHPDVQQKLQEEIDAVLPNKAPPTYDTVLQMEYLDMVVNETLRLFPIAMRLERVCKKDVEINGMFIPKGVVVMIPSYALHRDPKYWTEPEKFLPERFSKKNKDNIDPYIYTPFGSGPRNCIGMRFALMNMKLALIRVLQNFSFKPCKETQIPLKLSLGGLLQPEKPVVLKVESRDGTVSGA
Cytochrome P450 1A2 (Homo sapiens), sequence (P05177 whole entry, looked up): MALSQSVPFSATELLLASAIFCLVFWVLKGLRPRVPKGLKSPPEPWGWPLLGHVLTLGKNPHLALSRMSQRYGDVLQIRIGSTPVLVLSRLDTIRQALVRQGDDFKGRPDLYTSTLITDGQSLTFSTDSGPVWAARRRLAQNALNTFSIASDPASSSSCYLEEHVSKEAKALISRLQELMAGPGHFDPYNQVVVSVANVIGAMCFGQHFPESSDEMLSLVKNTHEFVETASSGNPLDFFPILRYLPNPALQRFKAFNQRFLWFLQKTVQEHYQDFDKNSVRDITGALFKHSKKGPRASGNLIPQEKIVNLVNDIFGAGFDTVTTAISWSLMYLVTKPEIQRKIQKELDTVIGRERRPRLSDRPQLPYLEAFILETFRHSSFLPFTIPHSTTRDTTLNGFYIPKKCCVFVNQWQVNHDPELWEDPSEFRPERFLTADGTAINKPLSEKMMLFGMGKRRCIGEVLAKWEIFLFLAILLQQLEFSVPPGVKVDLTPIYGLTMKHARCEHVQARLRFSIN
Lysosomal acid glucosylceramidase (Homo sapiens), sequence (P04062 whole entry, looked up): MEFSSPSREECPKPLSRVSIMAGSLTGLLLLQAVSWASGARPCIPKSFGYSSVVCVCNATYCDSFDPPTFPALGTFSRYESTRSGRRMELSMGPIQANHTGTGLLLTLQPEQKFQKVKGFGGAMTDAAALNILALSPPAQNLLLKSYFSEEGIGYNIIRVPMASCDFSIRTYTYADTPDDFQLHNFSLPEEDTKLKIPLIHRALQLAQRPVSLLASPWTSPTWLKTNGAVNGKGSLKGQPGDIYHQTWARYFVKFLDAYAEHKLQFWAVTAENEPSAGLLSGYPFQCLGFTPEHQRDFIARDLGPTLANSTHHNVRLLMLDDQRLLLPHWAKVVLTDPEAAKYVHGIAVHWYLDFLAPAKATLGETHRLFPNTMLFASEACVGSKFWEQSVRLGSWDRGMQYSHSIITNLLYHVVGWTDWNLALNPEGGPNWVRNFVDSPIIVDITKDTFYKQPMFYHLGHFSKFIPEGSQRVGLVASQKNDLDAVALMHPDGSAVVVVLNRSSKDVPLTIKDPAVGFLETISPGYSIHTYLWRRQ
Alpha-galactosidase A (Homo sapiens), sequence (P06280 whole entry, looked up): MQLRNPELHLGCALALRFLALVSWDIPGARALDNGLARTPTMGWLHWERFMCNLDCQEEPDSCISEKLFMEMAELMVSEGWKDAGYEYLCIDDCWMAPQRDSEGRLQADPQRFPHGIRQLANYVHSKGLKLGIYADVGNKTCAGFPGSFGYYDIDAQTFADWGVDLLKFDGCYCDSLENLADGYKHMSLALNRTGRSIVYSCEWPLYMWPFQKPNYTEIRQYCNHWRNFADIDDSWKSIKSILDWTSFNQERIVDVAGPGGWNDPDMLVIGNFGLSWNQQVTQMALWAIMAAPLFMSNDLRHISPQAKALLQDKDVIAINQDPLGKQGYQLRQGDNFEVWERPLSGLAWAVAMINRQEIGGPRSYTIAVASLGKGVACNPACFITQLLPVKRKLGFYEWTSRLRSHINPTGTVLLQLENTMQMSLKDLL
Guanine nucleotide-binding protein G(i) subunit alpha-1 (Homo sapiens), sequence (P63096 whole entry, looked up): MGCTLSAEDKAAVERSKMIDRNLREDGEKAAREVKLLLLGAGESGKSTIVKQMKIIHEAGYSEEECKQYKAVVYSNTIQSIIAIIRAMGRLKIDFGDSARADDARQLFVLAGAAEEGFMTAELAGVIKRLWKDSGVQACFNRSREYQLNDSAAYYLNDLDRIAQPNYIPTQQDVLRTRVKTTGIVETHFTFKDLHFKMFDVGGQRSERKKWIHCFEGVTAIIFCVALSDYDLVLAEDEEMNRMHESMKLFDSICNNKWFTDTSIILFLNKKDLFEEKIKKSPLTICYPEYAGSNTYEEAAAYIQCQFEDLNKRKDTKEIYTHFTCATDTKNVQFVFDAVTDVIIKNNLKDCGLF
DNA dC->dU-editing enzyme APOBEC-3G (Homo sapiens), sequence (Q9HC16 whole entry, looked up): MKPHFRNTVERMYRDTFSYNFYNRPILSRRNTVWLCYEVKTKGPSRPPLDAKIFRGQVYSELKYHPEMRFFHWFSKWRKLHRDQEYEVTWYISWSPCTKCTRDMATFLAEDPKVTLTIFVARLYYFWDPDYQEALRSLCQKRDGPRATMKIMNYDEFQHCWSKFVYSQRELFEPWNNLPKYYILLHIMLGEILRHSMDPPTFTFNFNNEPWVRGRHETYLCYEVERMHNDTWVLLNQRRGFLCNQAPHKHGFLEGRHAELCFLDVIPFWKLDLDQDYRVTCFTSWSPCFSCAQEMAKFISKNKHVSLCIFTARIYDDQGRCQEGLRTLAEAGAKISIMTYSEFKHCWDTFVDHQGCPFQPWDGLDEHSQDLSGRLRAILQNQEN
Muscarinic acetylcholine receptor M1 (Rattus norvegicus), sequence (P08482 whole entry, looked up): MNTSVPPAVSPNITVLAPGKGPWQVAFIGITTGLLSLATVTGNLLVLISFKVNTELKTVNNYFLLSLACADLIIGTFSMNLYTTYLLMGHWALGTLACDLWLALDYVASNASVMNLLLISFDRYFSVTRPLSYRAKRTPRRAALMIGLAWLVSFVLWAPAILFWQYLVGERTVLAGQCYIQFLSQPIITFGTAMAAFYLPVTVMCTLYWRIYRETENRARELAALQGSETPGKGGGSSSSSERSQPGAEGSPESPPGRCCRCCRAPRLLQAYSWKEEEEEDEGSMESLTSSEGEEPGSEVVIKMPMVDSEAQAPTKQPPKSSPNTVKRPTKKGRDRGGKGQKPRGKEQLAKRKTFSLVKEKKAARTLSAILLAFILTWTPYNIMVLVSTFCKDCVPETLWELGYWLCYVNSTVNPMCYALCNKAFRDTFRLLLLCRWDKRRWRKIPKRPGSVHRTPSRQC

With `O=c1c(-c2ccc(Cl)cc2)nc2cncnc2n1Cc1ccc(F)cc1`, the Potency is greater than 11.4 µM in [1], greater than 9.22 µM in assay [4] and greater than 46 µM in assay [5]. In assay [2], the activity change, negative = inhibition is 5.72%. Besides, in [3], the activity, negative = inhibition was -2.95%. Also, the Potency entry in assay [6] and in assay [7] was “inactive” each time. In addition, the outcome in assay [8] was inactive.
Regarding `Oc1cc2c(c(Cl)c1O)CCNC[C@H]2c1ccccc1`, the figures for the activity change, negative = inhibition in assay [9] and in [2] were -21% [at 38 µM] and -20.4% [at 38 µM], respectively. Further, the Potency entry in assay [10], in [6], in assay [7], in [11], in [12] and in assay [13] was “inactive” throughout. Besides, the Potency in assay [4] and in [5] was greater than 46 µM throughout. Further, the compound was classed as inactive in assay [14], in assay [15], in assay [16], in assay [17], in assay [18] and in assay [8].
Turning to `COc1ccc(Oc2ncc3nc(-c4cccs4)c(=O)n(Cc4cccs4)c3n2)cc1`, the Potency was greater than 11.4 µM in assay [1], greater than 9.22 µM in [4], greater than 46 µM in [5] and 3.16 µM (active) in assay [19]. Further, in assay [2], the activity change, negative = inhibition is -3.5%. In addition, the Potency result in [6] and in [7] was “inactive” throughout. The result in [8] was inactive.
For `COc1ccc(NC(=O)N2CCCC3(CCN(C(=O)c4cccc(F)c4)CC3)C2)cc1`, the activity change, negative = inhibition in [9] was -26.5%; in [2], -25.3%. The Potency entry in [10], in [6] and in assay [7] was “inactive” each time. In assay [3], the activity, negative = inhibition was -10.9%. Further, the Potency in assay [5] is 29.5 µM (active). In addition, in assay [8], the result was inactive.
